Experimental findings from PubChem BioAssay (EPA / NIEHS) are described below.

The AC50 is the midpoint of the concentration-response curve, whichever way the signal moves.

Experiment [1] is described as follows: BSK_CASM3C_SRB: Viability Assessment in the BioMAP Diversity Plus: CASM3C Assay (AID 2283050).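 Also: total protein by SRB staining as cytotoxicity measure in parallel cultures; cells exposed to compound for 24 h.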 Particulars: primary human coronary artery smooth muscle cells.
Read-out in experiment [2]: Thrombomodulin, THBD (gene 7056)
In words: BSK_CASM3C_Thrombomodulin: BioMAP Diversity Plus: CASM3C Assay for Thrombomodulin Biomarker Activity (AID 2283051).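 Also: thrombomodulin protein level measured by ELISA 24 h after dosing.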 Particulars: primary human coronary artery smooth muscle cells; actives raise or lower the signal.

Read-out in experiment [3]: Tissue Factor, F3 (gene 2152)
In words: BSK_CASM3C_TissueFactor: BioMAP Diversity Plus: CASM3C Assay for Tissue Factor Biomarker Activity (AID 2283052).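 Also: cell surface tissue factor protein level read by ELISA.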 To be noted: primary human coronary artery smooth muscle cells; actives raise or lower the signal.

Read-out in experiment [4]: Interferon-gamma inducible Protein 10 (IP10), CXCL10 (gene 3627)
Briefly: BSK_hDFCGF_IP10: BioMAP Diversity Plus: hDFCGF Assay for Interferon-gamma inducible Protein 10 (IP10) Biomarker Activity (AID 2283053). Particulars: primary human foreskin fibroblasts; actives raise or lower the signal. The method in brief: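 Primary foreskin fibroblasts, human; 24 h compound exposure; IP-10 by ELISA; bidirectional fit vs DMSO.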

Read-out in experiment [5]: Urokinase-type plasminogen activator receptor (uPAR), PLAUR (gene 5329)
Briefly: BSK_CASM3C_uPAR: BioMAP Diversity Plus: CASM3C Assay for Urokinase-type plasminogen activator receptor (uPAR) Biomarker Activity (AID 2283054).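 Also: cell-surface uPAR protein level quantified by ELISA.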 To be noted: primary human coronary artery smooth muscle cells; actives raise or lower the signal.

Read-out in experiment [6]: Vascular cell adhesion molecule 1 (VCAM1), VCAM1 (gene 7412)
In words: BSK_CASM3C_VCAM1: BioMAP Diversity Plus: CASM3C Assay for Vascular cell adhesion molecule 1 (VCAM1) Biomarker Activity (AID 2283055).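 Also: VCAM-1 protein level quantified by ELISA on the cells.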 Particulars: primary human coronary artery smooth muscle cells; actives raise or lower the signal.

Read-out in experiment [7]: Collagen III, COL3A1 (gene 1281)
In words: BSK_hDFCGF_CollagenIII: BioMAP Diversity Plus: hDFCGF Assay for Collagen III Biomarker Activity (AID 2283056). Particulars: primary human foreskin fibroblasts; actives raise or lower the signal. Put shortly: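 Human foreskin primary fibroblasts were exposed to test chemicals for 24 h, after which collagen III was quantified by ELISA. Activity was fitted bidirectionally against DMSO as negative control and baseline.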

Read-out in experiment [8]: Epidermal growth factor receptor (EGFR), EGFR (gene 1956)
In words: BSK_hDFCGF_EGFR: BioMAP Diversity Plus: hDFCGF Assay for Epidermal growth factor receptor (EGFR) Biomarker Activity (AID 2283057). To be noted: primary human foreskin fibroblasts; actives raise or lower the signal. Put shortly:
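hDFCGF system, primary human foreskin fibroblasts; compound 24 h; EGFR measured by ELISA; DMSO = negative control/baseline; bidirectional fitting.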

Read-out in experiment [9]: Interleukin-8 (IL8), CXCL8 (gene 3576)
Briefly: BSK_hDFCGF_IL8: BioMAP Diversity Plus: hDFCGF Assay for Interleukin-8 (IL8) Biomarker Activity (AID 2283058). Particulars: primary human foreskin fibroblasts; actives raise or lower the signal. Put shortly: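 hDFCGF human dermal fibroblasts; 24 h chemical exposure; IL-8 by ELISA; bidirectional curve fit vs DMSO baseline; gain or loss of signal scored.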

The nature of experiment [10]: BSK_hDFCGF_Proliferation: Cell Proliferation Assessment in the BioMAP Diversity Plus: hDFCGF Assay (AID 2283059).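 Also: curves fitted for both rise and fall of signal versus DMSO baseline.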 To be noted: primary human foreskin fibroblasts. Put shortly:
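Primary human foreskin fibroblasts, sub-confluent; […]; 10% TCA fix, 0.1% SRB stain, A560 total protein. Gain/loss fitted bidirectionally vs DMSO control.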

Values joined by “and” are separate entries in the source; they are usually repeats but may differ in a detail not shown here. Equal values may be shown once. A structure can be active in one record and inactive in another. Active and inactive are the calls of the source. The calls were made as follows: active = hit-call score of the fitted dose curve at least 0.9, where 1 is the maximum; inactive = score below 0.9.

With `CC(C)(C)c1cc(CCC(=O)NCCCCCCNC(=O)CCc2cc(C(C)(C)C)c(O)c(C(C)(C)C)c2)cc(C(C)(C)C)c1O`, the outcome in experiment [1], in experiment [2], in experiment [3], in experiment [4], in experiment [5] and in experiment [6] was inactive. The outcome in [7], in [8] and in experiment [9] was inactive.
As for `OCC(F)(F)C(F)(F)C(F)(F)C(F)(F)C(F)(F)C(F)(F)CO`, the outcome in [1], in [2], in experiment [3], in experiment [4], in [5] and in experiment [6] was inactive. The result in experiment [7], in [8] and in experiment [9] was inactive.
Consider `OCC(O)CC(F)(F)C(F)(F)C(F)(F)C(F)(F)F` (centres undefined), for which the result in experiment [1], in experiment [2], in [3], in experiment [4], in experiment [5] and in experiment [6] was inactive. Moreover, the outcome in experiment [7], in experiment [8] and in [9] was inactive.
As for `O=C(O)CCC(F)(F)C(F)(F)C(F)(F)F`, the result in experiment [1], in [2], in [3], in [4], in experiment [5] and in experiment [6] was inactive. In addition, the outcome in experiment [7], in [8] and in experiment [9] was inactive.
For `OCCCC(F)(F)C(F)(F)C(F)(F)C(F)(F)C(F)(F)C(F)(F)C(F)(F)C(F)(F)F`, the AC50 in experiment [1] is 32 µM (active) and 48.6 µM (active); in experiment [2], 7.67 µM (active); in experiment [3], 25.4 µM (active); in [4], 9.54 µM (active) and 7.81 µM (active); in experiment [5], 46.1 µM (active) and 51.2 µM (active); in experiment [6], 37.4 µM (active) and 30 µM (active). Moreover, the AC50 in experiment [7] was 10.7 µM (active) and 9.75 µM (active); in experiment [8], 3.16 µM (active) and 3.2 µM (active); in [9] it was 15.9 µM (active) and 12 µM (active); in experiment [10] it was 3.28 µM (active) and 4.77 µM (active). Further, the result in experiment [2] and in [3] was inactive.
For the compound `O=S(=O)(OCC(F)(F)F)C(F)(F)C(F)(F)C(F)(F)C(F)(F)F`, the result in experiment [1], in [2], in [3], in [5], in [6] and in [7] was inactive. The outcome in experiment [8], in experiment [9] and in experiment [10] was inactive. The AC50 was 30 µM (active) in experiment [3]; 15.9 µM (active) and 16.4 µM (active) in [4]; 13.2 µM (active) in experiment [6].
As to `OC(O)C(F)(F)C(F)(F)F`, the outcome in experiment [1], in experiment [2], in experiment [3], in experiment [4], in experiment [5] and in experiment [6] was inactive. Further, the outcome in experiment [7], in [8] and in experiment [9] was inactive.
As for `CCN(CCO)S(=O)(=O)C(F)(F)C(F)(F)C(F)(F)C(F)(F)C(F)(F)C(F)(F)C(F)(F)C(F)(F)F`, the AC50 in [1] was 19.2 µM (active) and 9.12 µM (active); in experiment [2] it was 13.4 µM (active) and 10.3 µM (active); in experiment [4], 35.9 µM (active) and 30 µM (active); in [5], 11.1 µM (active) and 30 µM (active); in experiment [6], 7.11 µM (active) and 8.86 µM (active); in experiment [7], 8.31 µM (active). In addition, the AC50 in experiment [9] is 49.9 µM (active); in experiment [10] it was 7.13 µM (active) and 8.13 µM (active). The result in [3], in experiment [7], in experiment [8] and in experiment [9] was inactive.
For the compound `Cc1cc(O)c(C(C)(C)C)cc1C(C)(C)C`, the AC50 in [1] was 4.99 µM (active); in experiment [2], 12 µM (active); in experiment [3], 3.61 µM (active); in [4] it was 6.51 µM (active); in experiment [5], 8.38 µM (active); in experiment [6] it was 4.81 µM (active). Also, in [7], the AC50 was 1.92 µM (active). Further, the result in experiment [8] and in experiment [9] was inactive.
For `OCC(F)(F)C(F)(F)C(F)(F)C(F)(F)C(F)(F)C(F)(F)C(F)(F)C(F)(F)CO`, the AC50 was 43.2 µM (active) in [1]; 44.9 µM (active) and 44.5 µM (active) in [4]; 40.9 µM (active) in [6]; 30 µM (active) and 42.7 µM (active) in experiment [7]; 47.8 µM (active) and 48.7 µM (active) in [8]; 48 µM (active) in experiment [9]. Besides, the result in [1], in experiment [2], in [3], in [5], in experiment [6] and in experiment [9] was inactive.
Take `NC(=O)C(F)(F)C(F)(F)C(F)(F)C(F)(F)C(N)=O`: the outcome in [1], in experiment [2], in [3], in [4], in experiment [5] and in experiment [6] was inactive. In addition, the result in [7], in experiment [8] and in [9] was inactive.
For `FC(F)(F)C(F)(F)C(F)(F)CC1CO1` (centres undefined), the outcome in experiment [1], in [2], in experiment [3], in experiment [4], in experiment [5] and in [6] was inactive. Also, the result in [7], in experiment [8], in experiment [9] and in experiment [10] was inactive. Besides, the AC50 in experiment [4] was 12.9 µM (active).
Consider `CC1=CC2C3C=CC(C3)C2C1C` (centres undefined), for which the result in experiment [1], in experiment [2], in experiment [3], in [4], in experiment [5] and in experiment [6] was inactive. For the same compound, the outcome in experiment [7], in experiment [8] and in experiment [9] was inactive.
Turning to `O=C(Cl)C(F)(F)C(F)(F)C(F)(F)C(F)(F)C(F)(F)C(F)(F)F`, the outcome in [1], in experiment [2], in experiment [3], in experiment [4], in experiment [5] and in experiment [6] was inactive. Besides, the result in experiment [7], in [8] and in experiment [9] was inactive. Moreover, the AC50 in experiment [8] was 2.04 µM (active).
With `C=C(C)C(=O)OCC(F)(F)C(F)(F)C(F)(F)C(F)F`, the result in experiment [1], in experiment [2], in [3], in [4], in experiment [5] and in [6] was inactive. For the same compound, the result in [7], in experiment [8] and in [9] was inactive.
In the case of `OCC(F)(F)C(F)(F)C(F)(F)CO`, the result in [1], in experiment [2], in experiment [3], in experiment [4], in experiment [5] and in experiment [6] was inactive. Moreover, the outcome in [7], in experiment [8] and in experiment [9] was inactive.
